Assay results published in PubChem BioAssay (EPA / NIEHS).
“And” between values parts separate entries of the source, which are not always exact repeats. Equal entries are not always repeated. Inconclusive results are not listed. More than one record can exist for a structure, and the calls need not agree. The source made the active and inactive calls. How the source made its calls: active means hit-call score of the fitted dose curve at least 0.9, where 1 is the maximum; inconclusive means response in the unintended direction; inactive means score below 0.9.

molecular target: Estrogen receptor (Homo sapiens) (UniProt P03372); test: ATG_ERa_TRANS: Attagene TRANS-FACTORIAL HepG2 Assay for human Estrogen Receptor alpha (ERa) (AID 2282970); settings: HepG2 Attagene TRANS ERa GAL4 reporter, mRNA
Method: ATG_TRANS is a cell-based, multiplexed-readout assay that uses HepG2, a human liver cell line, with measurements taken at 24 hours after chemical dosing in a 24-well plate.ATG_ERa_TRANS is one of 30 assay component(s) measured or calculated from the ATG_TRANS assay. It is designed to make measurements of mRNA induction, a form of inducible reporter, as detected with fluorescence intensity signals by Reverse transcription polymerase chain reaction (RT-PCR) and Capillary electrophoresis technology.Data from the assay component ATG_ERa_TRANS was analyzed into 1 assay endpoint. This assay endpoint, ATG_ERa_TRANS, was analyzed in the positive analysis fitting direction relative to DMSO as the negative control and baseline of activity. Using a type of inducible reporter, measures of mRNA for gain-of-signal activity can be used to understand the reporter gene at the transcription factor-level as they relate to the gene ESR1. Furthermore, this assay endpoint can be referred to as a primary readout, because this assay has produced multiple assay endpoints where this one serves a reporter gene function. To generalize the intended target to other relatable targets, this assay endpoint is annotated to the nuclear receptor intended target family, where the subfamily is steroidal.
Human liver HepG2 cells are transiently transfected with multiple reporter transcription units (MRTUs) in 6-well plates using FuGene 6 reagent (Roche; 3 ml FuGene/1 mg DNA). The MRTU constructs are regulated by a cis-regulating element (promoter). […] A major difference between the CIS and TRANS system is that in CIS activities of endogenous TFs are measured, whereas the TRANS assay evaluates changes in activities of exogenous, chimeric NR-Gal4 proteins. […] At the end of 24 hour incubation, total RNA was isolated using TriZol reagent (Invitrogen). The isolated RNA is then reverse-transcribed using oligo(dT) primer and Mo-MLV reverse transcriptase (Invitrogen) with DNAse I (Ambion) treatment for 30 min. The one-tenth of the produced cDNA was amplified by PCR using Taq DNA polymerase (Invitrogen) and two reporter sequence-specific primers. The PCR products were fluorescently labeled by primer extension with 6-arboxyfluorescein (6-FAM) 5'-labeled reporter sequence-specific primer (2 min at 95 C, 20 s at 68 C and 10 min at 72 C) and these products were digested with 5U of HpaI (New England Biolabs) for 2h at 37 C. […] The raw capillary electrophoresis data was processed using Attagraph software (Attagene).

Chain of Estrogen receptor (Homo sapiens) (P03372 whole entry, looked up, the tested form may be a part): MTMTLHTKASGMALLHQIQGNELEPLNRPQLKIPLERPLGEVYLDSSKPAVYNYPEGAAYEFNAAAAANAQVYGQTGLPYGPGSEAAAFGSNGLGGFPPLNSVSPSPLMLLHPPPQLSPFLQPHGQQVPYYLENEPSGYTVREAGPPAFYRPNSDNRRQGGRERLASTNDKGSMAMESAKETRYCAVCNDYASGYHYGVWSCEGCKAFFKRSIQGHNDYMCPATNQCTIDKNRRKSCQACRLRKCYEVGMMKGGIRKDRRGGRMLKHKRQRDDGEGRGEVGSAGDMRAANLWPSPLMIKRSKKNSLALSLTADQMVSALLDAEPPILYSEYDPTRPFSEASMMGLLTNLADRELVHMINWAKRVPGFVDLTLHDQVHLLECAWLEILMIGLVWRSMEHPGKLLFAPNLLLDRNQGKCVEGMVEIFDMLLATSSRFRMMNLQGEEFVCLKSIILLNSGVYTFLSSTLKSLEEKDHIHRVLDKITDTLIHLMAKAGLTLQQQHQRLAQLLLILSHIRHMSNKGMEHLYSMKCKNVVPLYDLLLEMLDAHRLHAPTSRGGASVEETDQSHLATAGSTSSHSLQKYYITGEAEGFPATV

Compound	AC50	outcome
CCOP(=S)(OCC)SCSCC	27.4 µM (active)	–
OCC(F)(F)OC(F)(F)C(F)(F)OC(F)(F)C(F)(F)OC(F)(F)F	6.04 µM (active) and 4.34 µM (active)	–
N#Cc1ccc(O)cc1	–	inactive
CC(O)C(F)(F)C(F)(F)F (stereo not given)	–	inactive
CC(=O)c1ccc(-c2ccccc2)cc1	6.19 µM (active)	–
N#Cc1c(-c2ccc(Cl)cc2)[nH]c(C(F)(F)F)c1Br	–	inactive
Cc1ccc2c(c1N)C(=O)c1ccccc1C2=O	4.04 µM (active)	–
O=P1(N(CCCl)CCCl)NCCCO1 (stereo not given)	17 µM (active)	–
Cc1ccc([N+](=O)[O-])cc1C	–	inactive
NC(=O)C(F)(F)C(F)(F)F	–	inactive
c1cc2c3c(cccc3c1)CC2	–	inactive
CCCCc1ccc(O)cc1	4.66 µM (active)	–
COP(N)(=S)OC	–	inactive
O=S(=O)(F)C(F)(F)C(F)(F)C(F)(F)C(F)(F)C(F)(F)C(F)(F)C(F)(F)C(F)(F)F	–	inactive
Cc1c([N+](=O)[O-])cc2c(c1[N+](=O)[O-])C(C)(C)CC2(C)C	–	inactive
CC(Cl)CN(C)C (stereo not given)	–	inactive
N#Cc1cc([N+](=O)[O-])ccc1N	–	inactive
Nc1ccc2ccccc2c1	–	inactive
CC(=O)CCc1ccc2c(c1)OCO2	–	inactive
COC(=O)C(F)(F)C(F)(F)OC(F)(C(F)(F)F)C(F)(F)OC(F)=C(F)F (stereo not given)	30.3 µM (active) and 13.7 µM (active)	inactive

Compound	AC50	outcome
O=[N+]([O-])c1ccc(Cl)c(Cl)c1	–	inactive
O=C(O)C(F)(OC(F)(F)C(F)(F)C(F)(F)F)C(F)(F)F (stereo not given)	–	inactive
Nc1ccc(Cl)cc1	–	inactive
CCCCN(CC)C(=O)SCCC	100 µM (active)	–
FC(F)(F)C(F)(C(F)(F)F)C(F)(F)C(F)(F)CC1CO1 (stereo not given)	–	inactive
c1ccc2c(c1)Nc1ccccc1S2	11.7 µM (active)	–
CCCCN(CCCC)N=O	–	inactive
[N-]=[N+]=[N-]	–	inactive
CNC(=O)Oc1ccc(N(C)C)c(C)c1	–	inactive
CC(Cl)(Cl)C(=O)O	–	inactive
O=C(O)C(F)(F)OC(F)(F)C(F)(F)OC(F)(F)F	–	inactive
Oc1ccc(I)cc1	19.7 µM (active)	–
CC(C)(C)c1ccccc1OP(=O)(Oc1ccccc1)Oc1ccccc1	5.03 µM (active)	–
O=C(O)C1C(C(=O)O)C2(Cl)C(Cl)=C(Cl)C1(Cl)C2(Cl)Cl (stereo not given)	–	inactive
CCN(CC)c1ccccc1	–	inactive
CC(O)C#N (stereo not given)	–	inactive
O=P(OCC(Br)CBr)(OCC(Br)CBr)OCC(Br)CBr (stereo not given)	–	inactive
Clc1ccc(Oc2ccccc2)cc1	41.7 µM (active)	–
O=C(O)C=CC(F)(C(F)(F)F)C(F)(F)F	–	inactive
